# Data taken from PubChem BioAssay.
# Calls of active or inactive are those of the source.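 The calls were made as follows, unless noted: active = NADPH fluorescence slope more negative than the mean of all samples by about 3 SD, 99.7% confidence; inactive = the rest.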
# Experiments:
# [1] = inhibitors of TNFa-induced NFkB p65 translocation, primary screen, imaging, HUVEC, MLSMR starter and 10KST1 sets (AID 438;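 active = inhibition above 20% together with a positive visual image hit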;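 also: compound added about 3h40 before a 20 min TNFalpha stimulation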;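 as to inhibition: signal is the nuclear over cytoplasmic p65 intensity ratio per well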); conditions: HUVEC TNFa-induced p65 nuclear translocation; cell count: measured here: nuclei count (cytotoxicity indicator), at 2.08 µM; inhibition: at 2 µM, stronger effect = higher value, 0% TNFa-plus-vehicle, 100% no-TNFa wells
# [2] = reduction of polyQ htt aggregates in cells – imaging, exon1htt(103Q)mCFP cells, high-content imaging, primary screen (AID 483;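 active = visual image review flags a hit and inhibition of aggregation exceeds 20%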;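 also: compound exposure lasted 3 days before fixation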;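 as to nuclei count: percent of the per-plate median nuclei count of sample wells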); conditions: exon1htt(103Q)mCFP cell line, aggregate imaging, at 2 µM; inhibition of aggregation: stronger effect = higher value; nuclei count: measured here: cell count, toxicity
# [3] = endothelial E-selectin expression blockers – imaging, HUVEC, immunofluorescence, MLSMR starter and 10KST1 sets, primary screen (AID 487;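 active = visually confirmed hit in the image check and inhibition above 20%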;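 as to inhibition: signal is fraction of cell area covered by stained E-selectin grains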;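 as to nuclei count: 100% = median nuclei count of all wells on the same plate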); conditions: HUVEC TNFalpha-induced E-selectin immunofluorescence imaging, at 2 µM; inhibition: stronger effect = higher value; nuclei count: measured here: cell number, toxicity
# [4] = biological target: Voltage-gated potassium channel subunit beta-2 (Rattus norvegicus) (UniProt P62483); test: inhibitors of rat Kvbeta2 reductase activity – biochemical, NADPH fluorescence, primary screen (AID 622;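 active = fluorescence slope higher than the sample average by over 3 SD, cut at about -0.22 in these data, passing the limit was not always enough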;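 also: slope of raw intensity against log time taken from 70 to 1610 s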); conditions: recombinant KvBeta, 4-cyanobenzaldehyde reduction, at 10 µM, stronger effect = higher value
# [5] = biological target: Voltage-gated potassium channel subunit beta-2 (Rattus norvegicus) (UniProt P62483); test: enhancers of rat Kvbeta2 NADPH turnover – biochemical, NADPH fluorescence, primary screen (AID 623); conditions: Recombinant KvBeta, NADPH fluorescence decrease slope, 10 min; at 10 µM; stronger effect = lower value;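 also: fluorescence intensity change per second fitted from 20 to 320 s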
# [6] = biological target: Alpha-2C adrenergic receptor (Homo sapiens) (UniProt P18825); test: compounds altering alpha2C-coupled GIRK flux – cell-based, HEK293 alpha2C/GIRK1/2, thallium flux, primary screen (AID 624;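 active = fluorescence slope after compound addition differing from the mean of all screened samples at 99.7% confidence, in either direction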;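 also: slope of fluorescence ratio to pre-addition baseline per second over 15 to 24 s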); conditions: thallium flux BTC fluorescence, at 10 µM, actives lie on both sides
# [7] = blockers of RIG-like receptor reporter activation – cell-based, Sendai virus stimulus, luciferase, 10K MLSCN set, TLR/RLR signaling modifier project, primary screen (AID 602276;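 active = inhibition at or above 50% at 10 µM; inactive = inhibition below 50%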;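 also: firefly luciferase from ISG56 promoter only with Renilla not read in this screen; 0% = Sendai virus plus DMSO and 100% = medium plus DMSO without virus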); conditions: HEK293 RL24 IRF3 luciferase reporter, at 10 µM, stronger effect = higher value
# [8] = TLR3 IRF3 reporter activation blockers – cell-based, poly I:C stimulus, luciferase, 10K MLSCN set, primary screen (AID 602277;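 active = inhibition of the reporter signal at or above 50%; inactive = inhibition below 50%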); conditions: HEK293-TLR3 RL24 IRF3 luciferase reporter, at 10 µM, stronger effect = higher value
# Chain of Alpha-2C adrenergic receptor (Homo sapiens) (P18825 whole entry, looked up): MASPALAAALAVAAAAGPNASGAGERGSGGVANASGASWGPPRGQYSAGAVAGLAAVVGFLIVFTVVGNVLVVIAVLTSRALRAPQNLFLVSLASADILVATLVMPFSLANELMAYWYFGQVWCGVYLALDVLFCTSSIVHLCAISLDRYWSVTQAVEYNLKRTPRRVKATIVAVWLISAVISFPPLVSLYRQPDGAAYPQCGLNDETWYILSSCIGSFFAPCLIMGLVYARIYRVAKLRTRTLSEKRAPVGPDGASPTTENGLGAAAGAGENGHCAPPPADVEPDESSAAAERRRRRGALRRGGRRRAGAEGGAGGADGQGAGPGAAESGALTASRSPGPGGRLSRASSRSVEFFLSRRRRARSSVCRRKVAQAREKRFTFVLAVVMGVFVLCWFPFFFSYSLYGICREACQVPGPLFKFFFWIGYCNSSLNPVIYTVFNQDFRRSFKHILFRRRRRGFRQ
# Chain of Voltage-gated potassium channel subunit beta-2 (Rattus norvegicus) (P62483 whole entry, looked up): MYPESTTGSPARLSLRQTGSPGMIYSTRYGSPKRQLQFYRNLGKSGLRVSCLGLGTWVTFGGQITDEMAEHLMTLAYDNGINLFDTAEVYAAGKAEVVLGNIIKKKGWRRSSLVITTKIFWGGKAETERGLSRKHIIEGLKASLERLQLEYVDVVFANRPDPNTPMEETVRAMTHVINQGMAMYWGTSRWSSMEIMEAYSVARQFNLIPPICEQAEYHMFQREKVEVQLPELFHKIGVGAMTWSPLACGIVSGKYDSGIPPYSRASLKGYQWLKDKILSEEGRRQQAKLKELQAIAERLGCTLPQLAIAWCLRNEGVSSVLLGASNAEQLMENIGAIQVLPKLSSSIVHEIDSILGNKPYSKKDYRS
Structure (SMILES),cell count [1],inhibition [1],inhibition of aggregation [2],nuclei count [2] [%],inhibition [3],nuclei count [3] [%],fluorescence slope [4],NADPH fluorescence slope [5],slope [6],inhibition [7],inhibition [8]
CCN1CCN(CCNC(=O)c2cn(C(C)c3ccccc3F)nn2)CC1 (stereo not drawn),560,-29.6% (inactive),-18.1% (inactive),112,-32.9% (inactive),110,-0.61 (inactive),-1.9e-05 (inactive),0.00807 (inactive),12% (inactive),9.63% (inactive)
Cc1onc(-c2ccccc2)c1C(=O)N1CCOCC1,619,-3.5% (inactive),-7.5% (inactive),113,-39.2% (inactive),106,-0.327 (inactive),7.5e-06 (inactive),0.00368 (inactive),12.5% (inactive),20.9% (inactive)
COc1ccc(CCN2C(=O)CC(N3CCOCC3)C2=O)cc1 (stereo not drawn),665,-1.8% (inactive),-7.6% (inactive),100,-57% (inactive),102,-0.496 (inactive),-6.6e-05 (inactive),0.00402 (inactive),4.57% (inactive),-0.756% (inactive)
CCCNC(=O)C1=C(C)C(=O)OC12CCC(C)CC2 (stereo not drawn),666,1.6% (inactive),-3.8% (inactive),115,-28.8% (inactive),115,-0.589 (inactive),1.9e-05 (inactive),0.00681 (inactive),3.82% (inactive),12% (inactive)
O=c1/c(=C/c2ccco2)sc2nc(-c3ccccc3Br)nn12,343,0.2% (inactive),14.2% (inactive),107,-34.7% (inactive),118,-0.585 (inactive),-2.3e-05 (inactive),0.00315 (inactive),16.2% (inactive),18.1% (inactive)
Cc1ccc(N2C(N)=NC(N)=NC23CCCC3)c(C)c1,656,-5.9% (inactive),-11.1% (inactive),106,-26% (inactive),122,-0.635 (inactive),-5.6e-06 (inactive),0.0067 (inactive),10% (inactive),18.1% (inactive)
CCn1c(SCC(=O)c2ccc(Cl)cc2)nnc1-c1ccoc1C,352,0.2% (inactive),-24% (inactive),110,-69.1% (inactive),108,-0.503 (inactive),-6.2e-05 (inactive),0.00727 (inactive),3.62% (inactive),5.26% (inactive)
CCn1cc(C(=O)NCC2CCCO2)c(=O)c2cc(S(=O)(=O)N(C)C)ccc21 (stereo not drawn),767,-2.4% (inactive),-9.8% (inactive),105,-50.6% (inactive),117,-0.465 (inactive),-8.2e-05 (inactive),0.00671 (inactive),-12.7% (inactive),1.32% (inactive)
CCN(C(C)=O)c1nnc(CSc2nc3ccccc3s2)s1,531,-15.2% (inactive),10.2% (inactive),96.4,-11.6% (inactive),119,-0.475 (inactive),2.8e-05 (inactive),0.00523 (inactive),-76.7% (inactive),-233% (inactive)
Cc1cc(=O)oc2cc(OCC(=O)OCC(=O)N3CCc4ccccc43)ccc12,358,4.7% (inactive),-5% (inactive),88.9,-44.9% (inactive),103,-0.331 (inactive),-5.7e-05 (inactive),0.00553 (inactive),11% (inactive),16.2% (inactive)
O=C(NCCN1CCCCCC1)c1ccc(N2CCCC2=O)cc1,561,-4.7% (inactive),23.6% (inactive),84.5,60.4% (inactive),24.3,-0.406 (inactive),-4.1e-05 (inactive),0.00534 (inactive),16.9% (inactive),17.9% (inactive)
Cc1cc(C)cc(Nc2ncc3c(n2)CC(c2ccco2)CC3=O)c1 (stereo not drawn),465,-18.3% (inactive),-14.3% (inactive),106,-88% (inactive),114,-0.385 (inactive),-3e-05 (inactive),0.00418 (inactive),14.2% (inactive),-2.34% (inactive)
COCCn1cc(C(=O)c2ccccc2OCC(=O)Nc2cc(C)on2)cc(C#N)c1=O,455,5.8% (inactive),-23.9% (inactive),77.9,-7% (inactive),97.9,-0.368 (inactive),6.2e-06 (inactive),0.00464 (inactive),9.82% (inactive),15.9% (inactive)
